Screening results deposited in PubChem by Broad Institute.
Pf_Dd2_inh = blocks growth of Plasmodium falciparum Dd2 parasites; P. falciparum Dd2 growth, SYBR Green, 72 h; active compounds read low; activity change, % at 10 µM; 94,000 compounds, 2.3% hits; AID 1159554; in the data active = activity change below about -80%; inconclusive = no clear call, values can overlap the other calls
C_diff_HTS = inhibitors of Clostridium difficile growth | Clostridium difficile clinical isolate growth, OD600, 24 h; active compounds read low | growth activity, negative = inhibition, % at 16 µg/mL (by protocol) | 86,000 compounds, 0.25% hits | AID 1259249;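 active = mean growth activity at or below -80% and every replicate also at or below -80%; inconclusive = mean at or below -80% but some replicate above -80%; inactive = mean growth activity above -80%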;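 also: 0% = DMSO wells and -100% = levofloxacin 16 µg/mL wells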
Tcruzi_prolif = blocks T. cruzi growth in NIH3T3 culture; AID 624255; inhibition, % at 8.34 µM; T. cruzi beta-gal in NIH3T3, GalScreen luminescence, 90 h; 77,000 compounds, 5.9% hits;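 active = mean inhibition above about 93%, with at least 55% of replicates each passing it, limit read from the data, passing the limit was not always enough; inconclusive = only one of those two conditions holds; inactive = neither condition holds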
* hit, by the source's call; ? = inconclusive; / = not tested or not shown. An excerpt weighted towards active compounds, which were near 6.7% of everything screened.

SMILES Pf_Dd2_inh C_diff_HTS Tcruzi_prolif
CNC[C@@H]1OCCCC[C@@H](C)Oc2ccc(NC(=O)c3ccccc3)cc2C(=O)N([C@H](C)CO)C[C@@H]1C 1 5 84
C[C@@H]1CN([C@@H](C)CO)C(=O)c2cc(NC(=O)Nc3cccc4ccccc34)ccc2O[C@@H](C)CCCCO[C@@H]1CN(C)S(=O)(=O)c1cn(C)cn1 -90* 8 19
C[C@H]1CN([C@@H](C)CO)C(=O)c2cc(C#Cc3ccccc3F)cnc2O[C@H]1CN(C)S(=O)(=O)c1ccccc1 -75 -11 /
COc1ccc2c3c(n(C)c2c1)[C@@H](CO)NCC31CN(Cc2ccc(Cl)cc2)C1 -57 53 /
CC(C)CC#Cc1ccc2c(c1)O[C@H](CN(C)CC1CCOCC1)[C@@H](C)CN([C@@H](C)CO)S2(=O)=O -70 16 106
C[C@@H]1CN([C@@H](C)CO)C(=O)Cc2cc(NC(=O)Cc3cn(C)c4ccccc34)ccc2O[C@@H]1CN(C)S(=O)(=O)c1ccccc1 -27 4 68
CO[C@@H]1CN(C)C(=O)c2cc(NS(=O)(=O)c3cccc(Cl)c3)ccc2OC[C@H](C)NC[C@H]1C 23 / -7
C[C@@H]1CN([C@H](C)CO)C(=O)c2cc(NC(=O)Nc3ccc(F)cc3)ccc2O[C@@H](C)CCCCO[C@@H]1CN(C)S(=O)(=O)c1ccc(F)cc1 -80 -9 67
C[C@@H]1CCCCO[C@H](CN(C)C(=O)Nc2ccc(C(F)(F)F)cc2)[C@@H](C)CN([C@@H](C)CO)C(=O)c2cc(NC(=O)C3CCCCC3)ccc2O1 -85* -8 91
CCCC#Cc1ccc2c(c1)O[C@H](CN(C)C(=O)c1ccccc1F)[C@H](C)CN([C@H](C)CO)S2(=O)=O -81* 17 33
O=C(C[C@@H]1CC[C@@H]2[C@H](COC[C@H](O)CN2C(=O)Nc2cccc(Cl)c2)O1)N1CCCCC1 12 26 82
COc1ccc2c3c([nH]c2c1)[C@H](CO)N(C(=O)Nc1ccc(F)cc1)CC31CCN(Cc2cc(-c3ccccc3)on2)CC1 -87* 4 /
C/C=C/c1cnc2c(c1)C(=O)N([C@H](C)CO)C[C@@H](C)[C@H](CN(C)S(=O)(=O)c1ccccc1F)O2 -12 -2 /
C/C=C/c1cnc2c(c1)C(=O)N([C@H](C)CO)C[C@@H](C)[C@H](CN(C)C(=O)Nc1ccccc1F)O2 11 -1 4
COc1ccc2c3c([nH]c2c1)[C@@H](CO)N(Cc1ccc(Cl)cc1)CC31CCN(Cc2nccs2)CC1 -88* -5 /
Cc1noc(C)c1NC(=O)N(C)C[C@@H]1Oc2ccc(NS(=O)(=O)c3cn(C)cn3)cc2CC(=O)N([C@@H](C)CO)C[C@@H]1C -17 -7 18
O=C(CCN1CCCCC1)N[C@@H]1CC[C@@H](CCNC(=O)c2cc(Cl)cc(Cl)c2)O[C@H]1CO 8 / 1
COCC#Cc1ccc(CC[C@H]2O[C@H]3CC[C@H](CO)O[C@H]3C[C@@H]2n2cc(C3CC3)nn2)cc1 -87* 1 /
COc1cc(CN2CC3(CCN(C(=O)c4cccnc4)CC3)c3c([nH]c4cc(OC)ccc34)[C@@H]2CO)cc(OC)c1 -89* -1 /
CN(C)CC(=O)N1[C@H](C#N)[C@@H](c2ccc(C#CC3CCCCC3)cc2)[C@@H]1CO -16 1 72
CCC(=O)N1CCC2(CC1)CN(S(=O)(=O)c1ccccc1)[C@H](CO)c1[nH]c3cc(OC)ccc3c12 -86* -13 /
Cc1cc(C(=O)Nc2cccc3c2O[C@H](CN(C)Cc2ccc(Oc4ccccc4)cc2)[C@@H](C)CN([C@@H](C)CO)C3=O)n(C)n1 -8 8 47
CC(C)C#Cc1ccc2c(c1)O[C@H](CN(C)C(=O)c1ccncc1)[C@H](C)CN([C@H](C)CO)S2(=O)=O 26 -2 39
CCCNC(=O)N1[C@H](C#N)[C@@H](c2ccc(-c3cccnc3)cc2)[C@@H]1CO -5 1 56
C[C@@H]1CCCCO[C@H](CN(C)S(=O)(=O)c2ccc(F)cc2)[C@@H](C)CN([C@@H](C)CO)C(=O)c2cc(NC(=O)Nc3ccc(C(F)(F)F)cc3)ccc2O1 -85* / 86
SMILES Pf_Dd2_inh C_diff_HTS Tcruzi_prolif
COc1cccc(-c2ccc3c(c2)[C@@H]2[C@@H](CCN2Cc2ccccc2OC)[C@@H](CO)N3)c1 -59 -98* -2
Cc1ccc(-c2ccc([C@@H]3[C@H](CO)N4CCCCN(C(=O)Nc5cccc(F)c5)C[C@@H]34)cc2)cc1 -42 -98* 81
Cc1ccc(S(=O)(=O)N(C)C[C@@H]2Oc3ccc(NC(=O)Nc4ccccc4)cc3C(=O)N([C@H](C)CO)C[C@@H]2C)cc1 0 -1 /
N#C[C@H]1[C@@H](c2ccc(C#CC3CCCCC3)cc2)[C@@H](CO)N1S(=O)(=O)c1ccccc1 ? -3 88
COc1ccc2c3c([nH]c2c1)[C@H](CO)N(C(=O)Cc1ccccc1)CC31CCN(C(=O)Nc2ccccc2F)CC1 -91* 2 /
C[C@H]1CCCCO[C@@H](CN(C)S(=O)(=O)c2ccccc2)[C@@H](C)CN([C@@H](C)CO)C(=O)c2cc(NC(=O)c3ccccc3)ccc2O1 -68 / 24
COc1ccc2c3c(n(C)c2c1)[C@H](CO)NCC31CCN(Cc2ccccc2Cl)CC1 -85* -1 /
COc1cccc(NC(=O)N2CC(=O)N3[C@H](CO)[C@@H](c4ccc(C#CCC5CCCC5)cc4)[C@H]3C2)c1 -91* 62 /
Cc1ccc(S(=O)(=O)N(C)C[C@@H]2OCCCC[C@@H](C)Oc3ccc(NC(=O)Nc4ccccc4)cc3C(=O)N([C@H](C)CO)C[C@@H]2C)cc1 -86* 10 45
C[C@@H]1CCCCO[C@@H](CN(C)S(=O)(=O)c2ccc(Cl)cc2)[C@H](C)CN([C@H](C)CO)C(=O)c2cc(NC(=O)Nc3ccc(C(F)(F)F)cc3)ccc2O1 -77 14 70
COc1ccccc1CN1CC[C@@H]2[C@H](CO)Nc3ccc(-c4cccc(F)c4)cc3[C@@H]21 -64 -3 38
CO[C@H]1CN(C)C(=O)c2ccc(NC(=O)C3CCCCC3)cc2OC[C@@H](C)N(C(=O)c2ccccc2)C[C@H]1C -30 / -38
COc1cccc(C#Cc2cnc3c(c2)C(=O)N([C@H](C)CO)C[C@H](C)[C@H](CN(C)C(=O)C2CCCCC2)O3)c1 -86* 0 /
Cc1noc(C)c1S(=O)(=O)Nc1cccc2c1O[C@@H](CN(C)Cc1ccc(-c3ccccc3)cc1)[C@@H](C)CN([C@@H](C)CO)C2=O -3 / 27
NCC[C@@H]1CC[C@H](NC(=O)c2ccccc2F)[C@H](CO)O1 -21 5 -5
COc1ccc2c3c(n(C)c2c1)[C@@H](CO)N(C(=O)Nc1ccc(F)cc1)CC31CCN(Cc2ccccn2)CC1 -88* -2 /
COc1ccc(NC(=O)Nc2ccc3c(c2)[C@H]2C[C@H](CC(=O)N4CCN(C)CC4)O[C@H](CO)[C@H]2O3)cc1 4 -3 47
COc1ccc(CN(C)C[C@H]2OCCCC[C@H](C)Oc3ccc(NC(=O)Nc4ccc(C(F)(F)F)cc4)cc3C(=O)N([C@@H](C)CO)C[C@@H]2C)cc1 -42 9 53
O=C(C[C@@H]1C=C[C@@H](NS(=O)(=O)c2cccc(F)c2)[C@H](CO)O1)N1CCCCC1 0 -5 14
COc1ccc(NC(=O)N(C)C[C@H]2OCc3ccccc3-c3c(n(C)c4ccccc34)C(=O)N([C@H](C)CO)C[C@@H]2C)c(OC)c1 -86* 10 30
COc1ccc2c3c([nH]c2c1)[C@@H](CO)N(C(=O)C1CCCCC1)CC31CCN(Cc2nccs2)CC1 -87* -4 /
C[C@@H]1CCCCO[C@H](CN(C)C(=O)Nc2ccc(F)cc2)[C@H](C)CN([C@@H](C)CO)C(=O)c2cc(NC(=O)c3ccccc3)ccc2O1 -62 1 86
CCCNC(=O)N1[C@H](C#N)[C@H](c2ccc(-c3ccccc3F)cc2)[C@H]1CO -88* 12 67
C[C@@H]1CCCCO[C@H](CN(C)C(=O)Nc2ccc3c(c2)OCO3)[C@@H](C)CN([C@@H](C)CO)C(=O)c2cc(NS(=O)(=O)c3cn(C)cn3)ccc2O1 1 1 38
